# Values joined by “and” are separate entries in the source; they are usually repeats but may differ in a detail not shown here. Equal values may be shown once. Out of some 420,000 compounds screened, about 64,000 (15%) were called active. About 27% were inconclusive and are not listed. Only a sample is shown. A number with no mark means an inactive call. The call rests on the fitted dose curve; in most records, active means well fitted inhibition curve with a large enough effect; inconclusive means small, poorly fitted or top-dose-only effect; inactive means flat fitted curve, though single readings scatter.
# Experiment: qHTS for Inhibitors of human tyrosyl-DNA phosphodiesterase 1 (TDP1): qHTS in cells in absence of CPT; further: nearly all actives have a fitted effect of over 55% in size
# Settings: DT40 Tdp1-/- hTDP1 cells, no CPT, ATP luminescence, 48 h; activity change, negative = growth inhibition: at 46.2 µM (top of the series)
# Outline: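 Readout: luminescence from CellTiter-Glo after 30 min in the dark at RT. Cells: DT40 Tdp1-/- with stable hTDP1, 400/well. Exposure: compounds alone, ≥48 hr, 37 °C.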
# On the % scale 0 is the no-effect control and ±100 the full control effect; potency means the concentration at half of the fitted maximal effect.
SMILES,"activity change, negative = growth inhibition",Potency
O=C(Oc1ccc2c(c1)CCC2)N1CCOCC1,-7.1%,–
COCCN(C(=O)COC(=O)Cc1cccc(OC)c1)c1c(N)n(Cc2ccccc2)c(=O)[nH]c1=O,16.1%,–
O=c1c(NCc2cccs2)nccn1-c1ccccc1,–,inactive
CCSc1nnc(NC(=O)c2ccc(C)cc2)s1,-4.86%,–
CCN(c1ccccc1)S(=O)(=O)c1cccc(C(=O)NCc2ccccc2CN2CCOCC2)c1,–,18.4 µM (active)
COC(=O)CSc1nccc(-c2cccs2)n1,-0.533%,–
Cc1ccc2[nH]c(=O)c(CN(CC3COCCO3)C(=O)Nc3ccccc3C)cc2c1 (configuration not stated),-28.1%,–
Cc1cc(C(=O)NNC(=O)CCC2CCCCC2)c(C)o1,4.76%,–
COC(=O)c1cc2c(N)c(C(=O)c3ccc(Cl)cc3)sc2nc1C(OC)OC,–,14.6 µM (active)
CC1(c2ccc(Cl)cc2)NC(=O)N(CC(=O)c2ccc3c(c2)OCO3)C1=O (configuration not stated),-5.62%,–
Cc1cc(C)c2c(c1)c(C)cc1nnc(SCC(=O)NCc3ccco3)n12,-3.12%,–
CCc1ccc(CNC(=O)CCc2nc(-c3cccs3)no2)cc1,-19.3%,–
COc1cc(OC)cc(C(=O)NCC(=O)OCc2csc(-c3ccccc3)n2)c1,–,23.1 µM (active)
Cn1c(C(=O)NCCCN2CCCCC2)cc2sccc21,-27.6%,–
O=[N+]([O-])c1cc(Br)c(O)c(/C=N/Nc2nc3ccccc3s2)c1,–,18.4 µM (active)
O=C(NCCCO)C(=O)Nc1c2c(nn1-c1ccc(F)cc1)CSC2,-5.47%,–
Cn1c(CNC(=O)C(C)(C)C)nc2ccccc21,14.1%,–
CCCCCNC(=O)Cc1ccc(OC)cc1,-23%,–
CCCCCC(=O)N1CCN(S(=O)(=O)c2ccc3c(c2)OCCCO3)CC1,–,inactive
COc1ccc(NC(=O)C2CCCN(S(=O)(=O)c3c(C)[nH]c(=O)[nH]c3=O)C2)c(OC)c1 (configuration not stated),14.1%,–
COc1ccccc1CNC(=O)CNC(=O)c1cn(-c2ccccc2OC)c(=O)c2ccccc12,-18.7%,–
Cc1ccc2nc(SCC(=O)N3CCN(c4ccccc4)CC3)nc(=O)n2c1,-22.6%,–
COc1ccc(C(C(=O)NC2CCCC2)N(CCCO)C(=O)Cn2nnc(-c3ccc(C)o3)n2)cc1 (configuration not stated),-13%,–
CCCCn1nc(C(=O)OCC(=O)Nc2sccc2C(N)=O)c2ccccc2c1=O,-22.1%,–
Cc1ccc(S(=O)(=O)N2CCN(C)CC2)cc1C(=O)NC1CCCCC1,-2.9%,–
Cc1ccc(/C=N/NC(=O)CN2CCN(Cc3ccccc3)CC2)s1,-20.3%,–

SMILES,"activity change, negative = growth inhibition",Potency
COc1ccc(N2CCN(C(=O)CNS(=O)(=O)c3ccc(C)c(C)c3)CC2)cc1,-16.1%,–
c1ccc(CC2CCN(c3nc4ccccc4n4cnnc34)CC2)cc1,-8.6%,–
CCCOc1ccc(/C=N/NC(=O)C2CC2)c(OCCC)c1,-19.6%,–
CC(C)OCCCNC(=O)C1CC(=O)N(C2CCCCCCC2)C1 (configuration not stated),-2.8%,–
CC(C)(C)NC(=O)COC(=O)c1cc(Cl)ccc1[N+](=O)[O-],-16.1%,–
CC(CC(=O)N1CCN(c2ccccc2)CC1)S(=O)(=O)c1ccc2c(c1)NC(=O)CS2 (configuration not stated),–,20.6 µM (active)
CCc1nn(CC(=O)N2CCN(c3cccc(C(F)(F)F)c3)CC2)c(=O)c2cc3occc3n12,-10.6%,–
O=C(COC(=O)c1ccc(F)cc1F)Nc1ncccn1,2.59%,–
O=C(Nc1ccccc1Cl)O/N=C(/c1ccccc1)c1ccccn1,-5.77%,–
CCCCNC(=O)c1onc(CSc2cccc(OC)c2)c1C(=O)O,-11%,–
COc1ccc(CNS(=O)(=O)c2ccc(-c3cnc(C4CC4)o3)cc2)cc1,–,13 µM (active)
Cc1cc2[nH]ncc2cc1NC(=S)NC(=O)c1ccccc1,–,18.4 µM (active)
CC(=O)OCc1cc(=O)n(C)c(=O)n1C,-3.09%,–
CCCCNC(=O)c1nc(C2CCN(S(=O)(=O)c3ccc(F)c(F)c3)CC2)oc1-c1cccc(C(F)(F)F)c1,2.36%,–
Cc1ccc(C)c(S(=O)(=O)N2CCN(c3ncnc4sccc34)CC2)c1,–,3.66 µM (active)
O=C(NCCCN1CCCCC1)c1ccc2c(c1)NC(=O)C(N1CCOCC1)S2 (configuration not stated),-5.19%,–
CN1/C(=C\C=C2\N=C(c3ccc(F)cc3)OC2=O)C(C)(C)c2ccccc21,–,23.1 µM (active)
CN(C)c1ccc(/C=N\S(=O)(=O)c2ccccc2)cc1,-3.66%,–
Cc1ccc(C(=O)OC2=CC(=O)CC(C)(C)C2)cc1,-15.6%,–
O=C(COC(=O)C1CCN(S(=O)(=O)c2ccc3c(c2)OCCO3)CC1)Nc1ccccc1OC(F)F,-20.5%,–
COc1ccc(CN2C3CCCC2CC(NC(=O)c2cccc(F)c2)C3)cc1 (configuration not stated),-4.72%,–
CCCOc1ccc(C2NC(=O)NC(c3ccccc3)=C2C(C)=O)cc1OCC (configuration not stated),–,23.1 µM (active)
O=C(CSc1ccc([N+](=O)[O-])cn1)Nc1ccc(N2CCOCC2)c(Cl)c1,–,inactive
Cc1cccc(OC(=O)c2sc3ncn(C)c(=O)c3c2C)c1,-8.1%,–
Cc1ccccc1NC(=O)Cn1c(=O)n(Cc2ccco2)c(=O)c2ccc(C(=O)NC3CCCC3)cc21,-16.3%,–
Cc1ccc2cc(C)c(N3CCN(c4ccc(F)cc4)CC3)nc2c1,-3.8%,–

SMILES,"activity change, negative = growth inhibition",Potency
O=C1C(=O)N(CCN2CCOCC2)C(c2cccc(Cl)c2)/C1=C(/O)c1ccc2c(c1)OCO2 (configuration not stated),12.4%,–
CC(C)(C)C(=O)N(Cc1ccccc1)c1ccccn1,0.288%,–
COc1cccc(Cn2c(=O)c(CCc3ccccc3)nc3cnc(N(C)C)nc32)c1,-6.83%,–
CCOCCCNc1nc(-c2ccccc2)nc2ccccc12,–,14.6 µM (active)
Cc1nc2sc(C)c(C)n2c(=O)c1S(=O)(=O)NCCc1ccc(Cl)cc1,-8.23%,–
COC(=O)c1sccc1NS(=O)(=O)c1ccc(F)cc1F,-15.1%,–
O=C(CCSCCc1ccccn1)Nc1nccs1,-24.1%,–
Cc1nccn1CCC1CCCCN1C(=O)CCc1nnc(-c2ccsc2)o1 (configuration not stated),-12.9%,–
COc1ccc(C(=O)NC(Cc2ccc(OC(=O)c3ccc(OC)cc3)cc2)C(=O)O)cc1 (configuration not stated),2.2%,–
CCCC12CN3CC(CCC)(CN(C1)C3c1c[nH]c3ccc(OC)cc13)C2=O (configuration not stated),–,10.3 µM (active)
CCOC(=O)Cc1ncccc1C(=O)Nc1ccc(OC)cc1,-8.44%,–
OCCNc1nc2ccccc2n1-c1ncnc2sc3c(c12)CCC3,–,20.6 µM (active)
COc1ccc2c(CC(=O)OCC(=O)Nc3ccccc3[N+](=O)[O-])coc2c1,-18%,–
COc1cccc(N2C(=O)CC(N3CCc4ccccc4C3)C2=O)c1 (configuration not stated),7.01%,–
COc1ccnc(Oc2ccccc2)c1-c1ncn[nH]1,7.94%,–
Cc1ccc(S(=O)(=O)/N=C(/NC(=S)Nc2c(C)n(C)n(-c3ccccc3)c2=O)c2ccccc2)cc1,14.8%,–
CCN1CCN(C(=O)c2ccc(CN(c3ccc(C)c(C)c3)S(C)(=O)=O)cc2)CC1,-25.9%,–
COc1ccccc1C(=O)COC(=O)COc1ccc(C#N)cc1,5.36%,–
C/C(=N\NC(=O)CC(C)C)c1c(C(F)(F)F)[nH]n(-c2nc3ccccc3s2)c1=O,-8.53%,–
CCC1CO/C(=C(\C(=C(Cl)Cl)N2CCOCC2)[N+](=O)[O-])N1 (configuration not stated),8.25%,–
CC(=O)c1ccc(S(=O)(=O)Nc2ccc(-c3ccc4nncn4n3)cc2)cc1,13.5%,–
CCC(=O)Nc1ccc2c(c1)nc(CCN1CCN(C)CC1)n2C,1.99%,–
C(=C\c1ccccc1)/CSc1nnc(-c2cccnc2)n1Cc1ccco1,4.04%,–
CCn1c(SCC(=O)Nc2nccs2)nnc1-c1ccco1,-2.78%,–
COC(CNC(=O)Cn1ncc2ccsc2c1=O)OC,-4.15%,–
O=C(Nc1ccc(CSc2ccccc2)cc1)c1ccc(CN2CCOCC2)cc1,1.03%,–

SMILES,"activity change, negative = growth inhibition",Potency
O=C(CC[C@H]1O[C@@H](n2ccc(=O)[nH]c2=O)[C@H](O)[C@@H]1O)N[C@H](Cc1ccccc1)C(=O)NCCCN1CCCC1=O,7.45%,–
Cc1cccc(N(C(=O)c2csnn2)C(C(=O)NCc2ccccc2)c2ccncc2)c1 (configuration not stated),-21.1%,–
COc1ccc(NC(=O)CN(C)S(=O)(=O)c2ccccc2)cc1OC,-13.2%,–
Cc1ccc(C)c(N2CCN(C(=O)CCCCn3c(=O)[nH]c4ccccc4c3=O)CC2)c1,–,20.6 µM (active)
CCOC(=O)C(=O)C1C(=O)Nc2ccccc21 (configuration not stated),5.01%,–
c1ccc(C2CNCc3c2ccc2ccccc32)cc1 (configuration not stated),–,16.4 µM (active)
Fc1ccc(Nc2nnns2)cc1,-24.1%,–
O=S(=O)(NCC1CCCO1)c1ccc2ccccc2c1 (configuration not stated),-14.2%,–
CCN(CC)CCN1C(=O)C2C(C(=O)Nc3ccc(Br)cc3)C3C=CC2(O3)C1C(=O)NC1CCCCC1 (configuration not stated),4.87%,–
CCCC(C)NC(=O)C1CCN(C(=O)C2CC(=O)N(c3ccc(C)cc3)C2)CC1 (configuration not stated),-16.9%,–
CCOc1c2ccc(C(=O)NCc3ccc(OC(F)(F)F)cc3)cc2nn1C,-6.96%,–
COc1ccc(NC(=O)CN(C)C(=O)c2ccc(NC3CC3)c([N+](=O)[O-])c2)cc1,-4.51%,–
CC(C)(O)C#Cc1ncc(C(F)(F)F)cc1Cl,-6.92%,–
COc1ccc(-c2cc(C(=O)N(C)CC(=O)Nc3ccccc3Cl)c3ccccc3n2)cc1OC,–,9.2 µM (active)
CCC(C)N(C(=O)CSc1ncnc2c1cnn2-c1ccccc1)C1CCS(=O)(=O)C1 (configuration not stated),-14.9%,–
CCCCCn1c(=O)[nH]c2cc(C(=O)NCCCN3CCCCC3C)ccc2c1=O (configuration not stated),-29.4%,–
COCC(=O)N(C)C[C@H]1Oc2cc(Br)ccc2S(=O)(=O)N([C@H](C)CO)C[C@H]1C,-22.5%,–
O=C(CCN1C(=O)c2ccccc2C1=O)NCCN1CCOCC1,9.53%,–
O=C(CCc1ccccc1F)N1CCN(c2ccccc2)CC1,-9.81%,–
c1ccc2c(Nc3ccncc3)nc(-c3ccc4c(c3)OCO4)nc2c1,–,14.6 µM (active)
Cc1cc(=O)[nH]c(SCc2cc(Cl)ccc2OC(F)F)n1,-17.1%,–
CCOC(=O)c1nc(Nc2ccc(C(=O)OC)cc2)c2ccccc2n1,–,8.2 µM (active) and 20.6 µM (active)
CC1Oc2ccccc2N(Cc2cccnc2)C1=O (configuration not stated),-1.68%,–
CCNC(=S)N1CCC(c2nc3cc(C)c(C)cc3[nH]2)CC1,-14.5%,–

# — PubChem BioAssay AID686978 (National Center for Advancing Translational Sciences (NCATS), 2013)
